Measurements published in PubChem BioAssay AID504333 (National Center for Advancing Translational Sciences (NCATS), 2011).
Several values for one entry are separate records, joined by “and”; a condition that tells them apart may be missing. Equal values may be shown once. The campaign covered roughly 360,000 compounds. About 16,000 (4.4%) were called active. Inconclusive results (about 9%) are left out. The call rests on the fitted dose curve; in most records, active means well fitted inhibition curve with a large enough effect; inconclusive means small, poorly fitted or top-dose-only effect; inactive means no such curve, though single readings can be large or run the other way. The entries come from a sample that favours actives as a whole. Entries that show only a call come without a potency. Some structures have more than one record in an assay (separate samples or runs), and their calls can disagree.

The compounds below were run against Bromodomain adjacent to zinc finger domain protein 2B (Homo sapiens) (UniProt Q9UIF8) (assay: qHTS Assay for Inhibitors of BAZ2B). Settings: AlphaScreen BAZ2B-H3K14Ac peptide displacement; series mostly up to 114 µM.
In short: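 Protein-peptide AlphaScreen: BAZ2B 50 nM, b-H3K14Ac 50 nM, 1x PBS pH 7.4 + 0.01% Tween-20. Preincubation 30 min RT; cpd 30 min RT (top 110 uM); beads 20 min RT, light-protected.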
Further: nearly all actives have a fitted effect of over 60% in size.
Potency means the concentration at half of the fitted maximal effect.

Sequence of Bromodomain adjacent to zinc finger domain protein 2B (Homo sapiens) (Q9UIF8 whole entry, looked up, the tested form may be a part): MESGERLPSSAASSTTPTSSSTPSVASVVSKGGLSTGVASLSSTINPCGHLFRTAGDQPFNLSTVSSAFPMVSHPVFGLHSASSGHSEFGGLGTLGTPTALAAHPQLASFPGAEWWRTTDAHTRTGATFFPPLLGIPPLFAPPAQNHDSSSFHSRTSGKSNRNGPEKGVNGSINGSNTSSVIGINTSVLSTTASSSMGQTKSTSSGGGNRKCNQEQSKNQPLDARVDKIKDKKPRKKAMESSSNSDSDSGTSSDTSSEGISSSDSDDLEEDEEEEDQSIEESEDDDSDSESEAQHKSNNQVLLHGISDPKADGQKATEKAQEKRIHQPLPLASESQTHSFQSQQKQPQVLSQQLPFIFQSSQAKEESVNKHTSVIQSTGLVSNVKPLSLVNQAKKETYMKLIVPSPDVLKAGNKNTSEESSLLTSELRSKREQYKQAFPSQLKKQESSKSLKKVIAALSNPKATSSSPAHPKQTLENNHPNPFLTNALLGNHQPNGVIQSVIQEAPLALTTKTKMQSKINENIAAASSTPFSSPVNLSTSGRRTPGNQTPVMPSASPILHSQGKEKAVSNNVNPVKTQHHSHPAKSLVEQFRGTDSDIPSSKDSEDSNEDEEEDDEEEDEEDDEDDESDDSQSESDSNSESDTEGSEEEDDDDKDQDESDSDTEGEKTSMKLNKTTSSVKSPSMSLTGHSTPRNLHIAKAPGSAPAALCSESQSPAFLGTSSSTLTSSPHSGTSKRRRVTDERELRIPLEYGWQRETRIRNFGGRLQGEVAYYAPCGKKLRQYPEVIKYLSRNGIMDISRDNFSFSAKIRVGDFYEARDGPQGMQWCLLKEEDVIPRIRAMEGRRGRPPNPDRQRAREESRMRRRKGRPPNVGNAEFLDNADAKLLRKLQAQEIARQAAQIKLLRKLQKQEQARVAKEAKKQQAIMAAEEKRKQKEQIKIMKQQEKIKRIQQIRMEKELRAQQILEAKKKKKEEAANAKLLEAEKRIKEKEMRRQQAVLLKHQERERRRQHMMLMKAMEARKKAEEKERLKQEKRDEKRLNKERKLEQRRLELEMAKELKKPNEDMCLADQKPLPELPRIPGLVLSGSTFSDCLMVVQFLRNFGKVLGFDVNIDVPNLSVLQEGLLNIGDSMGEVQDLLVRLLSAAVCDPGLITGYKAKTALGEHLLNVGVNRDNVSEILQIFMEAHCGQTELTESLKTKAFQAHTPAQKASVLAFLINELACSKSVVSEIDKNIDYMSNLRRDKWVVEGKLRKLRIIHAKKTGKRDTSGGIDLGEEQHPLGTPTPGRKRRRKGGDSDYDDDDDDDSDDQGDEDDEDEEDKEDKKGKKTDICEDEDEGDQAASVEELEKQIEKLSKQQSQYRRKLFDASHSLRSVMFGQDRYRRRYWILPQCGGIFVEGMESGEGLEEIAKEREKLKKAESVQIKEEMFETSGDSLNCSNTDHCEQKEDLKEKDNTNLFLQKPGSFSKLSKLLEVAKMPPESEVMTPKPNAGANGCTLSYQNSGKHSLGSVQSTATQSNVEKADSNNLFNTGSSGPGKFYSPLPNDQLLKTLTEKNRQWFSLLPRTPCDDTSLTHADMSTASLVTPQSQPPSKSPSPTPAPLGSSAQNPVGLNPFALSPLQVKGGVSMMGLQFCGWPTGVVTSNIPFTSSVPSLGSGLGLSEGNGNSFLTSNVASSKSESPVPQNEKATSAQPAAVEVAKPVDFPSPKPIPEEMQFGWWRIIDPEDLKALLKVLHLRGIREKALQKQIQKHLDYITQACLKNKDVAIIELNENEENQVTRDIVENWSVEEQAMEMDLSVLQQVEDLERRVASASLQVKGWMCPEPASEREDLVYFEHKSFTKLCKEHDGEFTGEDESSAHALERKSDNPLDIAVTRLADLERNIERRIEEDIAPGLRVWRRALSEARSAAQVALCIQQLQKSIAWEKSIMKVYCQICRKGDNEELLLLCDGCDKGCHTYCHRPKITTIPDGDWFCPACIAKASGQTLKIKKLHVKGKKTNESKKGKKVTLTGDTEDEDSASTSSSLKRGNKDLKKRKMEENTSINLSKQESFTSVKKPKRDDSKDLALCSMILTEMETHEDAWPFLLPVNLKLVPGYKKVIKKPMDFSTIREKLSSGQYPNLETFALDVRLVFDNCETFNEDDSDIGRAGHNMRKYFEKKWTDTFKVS

Structure (SMILES)	Potency
O=C(/C=C/c1ccccc1)N1CCN(Cc2cc(=O)n3nc(-c4ccccc4F)sc3n2)CC1	inactive
CCOC(=O)c1ccc(NC(=O)CCS(=O)(=O)c2ccc(C)cc2)cc1	inactive
O=C(NCc1ccccc1)C1CCN(S(=O)(=O)c2ccc3[nH]c(=O)ccc3c2)CC1	inactive
COc1ccccc1CNC(=O)CCCCn1c(=O)c2ccccc2n(CC(=O)Nc2cc(Cl)ccc2C)c1=O	inactive
CC(C)NC(=S)NN=C1CCCCCCCCCCC1	35.5 µM (active)
O=C(Nc1cc(C(F)(F)F)ccc1Cl)c1nc2ccccc2nc1N1CCCCC1	inactive
Cc1ccccc1-c1nc(SCC(=O)N(C)c2ccccc2)c2c(=O)n(C)c(=O)n(C)c2n1	inactive
Cc1cccc(Nc2nc(C)nc(N)c2S(=O)(=O)c2ccccc2)c1	inactive
CCOc1ccc(C(=O)Nc2ccc3nc4c(c(Nc5ccccc5OC)c3c2)CCCC4)cc1	17.8 µM (active)
COc1ccc(-c2nc(CN3CCC(C(=O)NCCN(CC(C)C)CC(C)C)CC3)c(C)o2)cc1OC	inactive
COc1c(Cl)cc(C(=O)N(Cc2ccccc2F)C2CCS(=O)(=O)C2)cc1Cl (centres undefined)	inactive
CCOC(=O)C1CCCN(C(=O)Cn2ncc3c(C)n(Cc4ccc(F)cc4)c(C)c3c2=O)C1 (centres undefined)	inactive
Cc1c(Cl)cnc(NC(=O)COC(=O)c2ccc(S(=O)(=O)NCc3ccco3)cc2)c1Cl	50.1 µM (active)
CCOC(=O)N1CCc2c(sc3c2c(=O)n(Cc2ccccc2)c(=O)n3CC(=O)Nc2cccc(C)c2)C1	inactive
COc1ccc(/C(O)=C2/C(=O)C(=O)N(CCCN(C)C)C2c2ccccc2)cc1OC (centres undefined)	inactive
Cc1cc(F)ccc1NC(=S)NCCc1ccccc1	inactive
CCN(CC)c1ccc(NC(=O)Cn2nc3c(cc2=O)CCCC3)c(C)c1	inactive
CN(C)S(=O)(=O)c1ccc(Oc2ccc(S(=O)(=O)N(C)C)cc2)cc1	inactive
CCOc1ccc(CNC(=O)CCc2c(C)nn(-c3ccc(N4CCCCC4)nn3)c2C)cc1	inactive
Cc1cccc(-n2c(N)c(C(=O)N3CCN(C)CC3)sc2=S)c1	inactive
CC(=O)N1c2ccc(S(=O)(=O)N3CCCCCC3)cc2CC1C(=O)NCc1ccccc1C (centres undefined)	inactive
CCOc1cc(/C=N/NC(=O)CN2CCCCC2)ccc1O	56.2 µM (active)
O=S(=O)(c1ccccc1)c1nc(-c2ccccc2F)oc1NCc1cccnc1	inactive
COc1ccc(/C=C2\SC(=O)N(CCC(=O)NC3CCS(=O)(=O)C3)C2=O)cc1 (centres undefined)	inactive
COc1ccc(OC)c(NC(=O)C2CCCN(S(=O)(=O)c3ccc4c(c3)CCCC(=O)N4)C2)c1 (centres undefined)	inactive

Structure (SMILES)	Potency
CCCn1c(NC(=O)C23CC4CC(CC(O)(C4)C2)C3)nc2ccccc21	inactive
Cc1ccc(C)c(Cn2c(C(=O)O)c(CNCc3cccs3)c3ccccc32)c1	inactive
Cc1ccc(C)c(N2CCN(C(=O)Cn3ncc4c(=O)oc5ccc(C)cc5c43)CC2)c1	inactive
Cc1ccccc1OCC(=O)Nc1nnc(S(=O)(=O)N2CCCC2)s1	inactive and 3.55 µM (active)
COc1ccc(NC(=S)NCC2CCN(c3ccc(OC)cc3)C2)cc1 (centres undefined)	31.6 µM (active)
CCOC(=O)c1c(C)[nH]c(C)c1S(=O)(=O)N1CCCC(C(=O)NCc2ccccc2Cl)C1 (centres undefined)	inactive
COc1ccccc1CNC(=O)C(=O)NCC(c1ccco1)S(=O)(=O)c1ccc(F)cc1 (centres undefined)	inactive
Cc1ccc(NC(=O)CNCc2ccccn2)cc1S(=O)(=O)N(C)C	25.1 µM (active)
CCc1nnc(NC(=O)CSc2nnc(Cc3ccccc3)n2-c2ccc(OC)cc2)s1	inactive
O=C(CN1CCN(S(=O)(=O)c2ccc(F)cc2)CC1)Nc1ccccc1F	inactive
O=C(NCCCO)C(=O)Nc1c2c(nn1-c1ccc(F)cc1)CSC2	inactive
COc1ccc2nc(SCc3ccccc3)nc(C)c2c1	inactive
CCOc1ccc(/C=N/NC(=O)CSc2ccccn2)cc1O	inactive
CCN(CC)c1ccc(NS(=O)(=O)c2cc(-c3cc(C)no3)ccc2C)c(C)c1	11.2 µM (active)
COc1ccc(OCCCn2c(C)nc3cc(C)c(C)cc32)cc1	inactive
O=C(NCCCn1ccnc1)c1cc(-c2ccccc2)on1	inactive
COc1cccc(N2C(=O)C3CCCN3C2c2ccc(F)cc2)c1 (centres undefined)	inactive
O=C(CN1CCCCCC1)NCCN1C(=O)S/C(=C\c2ccccc2Cl)C1=O	inactive
Cc1sc2nc(CSCC(=O)Nc3c(Cl)cccc3Cl)[nH]c(=O)c2c1C	inactive
COc1cc(CN(CC2CCCO2)C(=O)c2ccccc2F)cc(OC)c1OC (centres undefined)	inactive
COc1ccc(C2=NC3(CCCCC3)N(CC(=O)Nc3ccc(C(C)C)cc3)C2=O)cc1	inactive
CCN1C(=O)/C(=C2\SC(N3CCCCC3)=NC2=O)c2ccccc21	39.8 µM (active)
O=C(Nc1ccc(F)cc1F)c1ccc2c(=O)n3c(nc2c1)CCCCC3	inactive
CCN1CCN(CCCNC(=O)c2cnn(-c3ccc(C)cc3C)c2C2CCN(C(=O)OC(C)(C)C)CC2)CC1	inactive
c1ccc2c(CSCc3nc4ccccc4[nH]3)cccc2c1	inactive

Structure (SMILES)	Potency
CCCc1nc2ccccc2c(=O)n1/N=C/c1ccc(O)c(O)c1	56.2 µM (active)
Cc1cc(CO)nn1-c1ccc([N+](=O)[O-])cc1	inactive
Cc1c(Cl)cccc1NC(=O)C1CCCN(c2ncnc3onc(C)c23)C1 (centres undefined)	inactive
COc1ccc(C(=O)CCc2ccccc2O)c(OC)c1	inactive
CCOc1cc2[nH]c(=O)n(Cc3ccc(C(=O)NCCN(CC)CC)cc3)c(=O)c2cc1OCC	inactive
COc1ccc2c(C)c(CCC(=O)NCc3ccc(OC)c(OC)c3)c(=O)oc2c1	inactive
O=C(Nc1nnc(C2CC2)s1)c1ccccn1	5.62 µM (active)
CCCCCn1c(=O)[nH]c2cc(C(=O)Nc3cc(C)cc(C)c3)ccc2c1=O	inactive
COc1ccc(NC(=O)CN(C)C(=O)c2cc(-c3ccc(C)o3)nc3ccccc23)cc1	inactive
CCOc1ccc(N(CC)S(=O)(=O)N2CCCC(C(=O)NCc3ccc(Cl)cc3)C2)cc1 (centres undefined)	inactive
COc1ccc(C(c2nnnn2Cc2cccs2)N2CCN(c3ccccc3)CC2)cc1OC (centres undefined)	inactive
CCCCc1nnc(NC(=O)CSc2nc(C)cc(=O)[nH]2)s1	inactive
Cc1cccc(N2CCN(C3=C(c4ccccc4)C(=O)c4ccccc43)CC2)c1C	2.24 µM (active)
O=C(O)CCC(=O)N(Cc1ccccc1)Cc1ccccc1	inactive
COc1cccc(NC(=O)C2C(c3ccccc3)C2(Cl)Cl)c1 (centres undefined)	inactive
CC(C)c1ccc(Cc2nnc(NCCCO)[nH]c2=O)cc1	inactive
Cc1ccc(C)c(Cn2c(C)c(CNCc3ccc(F)cc3)c(C(=O)O)c2C)c1	inactive
COc1ccc(C)cc1N(CC(=O)N1CCC(C)CC1)S(=O)(=O)c1ccc(C)cc1	inactive
Cc1cccc(N2CCN(C(c3ccccc3)c3nnnn3CC3CCCO3)CC2)c1C (centres undefined)	inactive
COc1cccc(C2/C(=C(/O)c3ccc(F)cc3)C(=O)C(=O)N2CCN(C)C)c1 (centres undefined)	inactive
CSc1nnc(SCc2nc3sc(C(=O)O)c(C)c3c(=O)[nH]2)s1	50.1 µM (active)
Cc1ccc(C2C3=C(Nc4[nH]n(-c5ccccc5)c(=O)c42)c2ccccc2C3=O)cc1 (centres undefined)	35.5 µM (active)
CCN1CCN(c2ncnc3c2cnn3-c2ccc(C)c(C)c2)CC1	inactive
Cc1c(C(=O)Nc2ccccn2)oc2ccc(Br)cc12	inactive
C/C=C(/C)C(=O)Nc1cccc(C2=NOC3(C2)C[C@@H](C(N)=O)N(C(=O)C2(C)CC2)C3)c1 (some centres undefined)	inactive

Structure (SMILES)	Potency
Cc1ccc(C)c(CN2C(=O)c3ccccc3S(=O)c3ccc(C(=O)N4CCOCC4)cc32)c1 (centres undefined)	inactive
C=CCNc1scc(-c2ccccc2)[n+]1CC=C	10 µM (active)
COC(=O)c1ccc(NC(=S)NN2CCOCC2)cc1	inactive
COC(=O)c1c(NC(=O)c2c(Cl)cnn2C)sc(C)c1C	inactive
CC(=O)c1cc(-c2ccccc2)n(CC(=O)NC2CCCCC2)c1C	inactive
CC(OC(=O)CN1C(=O)COc2ccccc21)C(=O)NCc1ccc(F)cc1 (centres undefined)	inactive
CC1CCN(S(=O)(=O)c2ccc3c(c2)N(CC(=O)NCCc2ccccc2)C(=O)CO3)CC1	inactive
COc1ccccc1Nc1c2c(nc3ccc(NC(=O)/C=C/c4cc(OC)c(OC)c(OC)c4)cc13)CCCC2	11.2 µM (active)
COc1cc(NC(=O)c2nc3ccccc3nc2C)cc(OC)c1OC	inactive
Cc1cc(/C=N/NC(N)=O)c(C)n1C1CCCCC1	50.1 µM (active)
COc1ccc(-c2onc(C)c2C)cc1S(=O)(=O)NCc1cccs1	inactive
O=C1N/C(=C/c2cccn2-c2ccccc2)C(=O)N1c1cccc(Cl)c1	inactive
COC(=O)CN1C(=O)C(O)=C(C(C)=O)C1c1ccc([N+](=O)[O-])cc1 (centres undefined)	inactive
COc1ccc(-c2nc3c(c(SCC(=O)Nc4ccc(C(=O)O)cc4)n2)Cc2ccccc2O3)cc1	8.91 µM (active)
CC(=O)c1cc(-c2ccccc2)[nH]c1N1CCCC1	inactive
Oc1cccc(/C=N/Nc2ccc(Cl)nn2)c1O	8.91 µM (active)
CCN(CC)c1cc(NC2CCCCC2)c2c3c(onc13)-c1ccccc1C2=O	3.55 µM (active)
CCN(Cc1ccccc1)C(=O)c1cn(-c2cccc(OC)c2)c(=O)c2ccccc12	inactive
COc1ccc(-c2cn3c(n2)sc2cc(C(=O)Nc4ccc(F)cc4)ccc23)cc1	inactive
CCc1nc(SCC(=O)NNC(=O)c2ccc(C)cc2)c2ccccc2n1	inactive
COc1cc(C(=O)N2CCN(c3ccc(Nc4ccc(C)cc4)nn3)CC2)cc(OC)c1OC	inactive
COc1ccccc1CNC(=O)Cn1nc(C)c2nn(-c3ccc(Cl)cc3)c(C)c2c1=O	inactive
COc1cc(Nc2nc(-c3ccc(OC)c(OC)c3)nc3ccccc23)cc(OC)c1	inactive
Cc1ccc(C(=O)NC(=S)NCCN2CCOCC2)cc1	inactive
